Assay results reported in article PMC7862700, “An all-to-all approach to the identification of sequence-specific readers for epigenetic DNA modifications on cytosine”.

Assays:
Experiment in all cases: DAPPL (digital affinity profiling via proximity ligation, sequencing); 10 mM Tris-HCl pH 7.5, 50 mM NaCl, 1 mM DTT, 4% glycerol, room temperature, 30 min; GST-TFs on glutathione beads, 16-mer random dsDNA library, 0.1% formaldehyde crosslink after washing; high values mean tight binding
[1] = biological target: T1, FLI1 (Homo sapiens, UniProt Q01543 1-452); settings: protein: recombinant; tags: N-terminal GST; dsDNA, one strand shown
T1 sequence: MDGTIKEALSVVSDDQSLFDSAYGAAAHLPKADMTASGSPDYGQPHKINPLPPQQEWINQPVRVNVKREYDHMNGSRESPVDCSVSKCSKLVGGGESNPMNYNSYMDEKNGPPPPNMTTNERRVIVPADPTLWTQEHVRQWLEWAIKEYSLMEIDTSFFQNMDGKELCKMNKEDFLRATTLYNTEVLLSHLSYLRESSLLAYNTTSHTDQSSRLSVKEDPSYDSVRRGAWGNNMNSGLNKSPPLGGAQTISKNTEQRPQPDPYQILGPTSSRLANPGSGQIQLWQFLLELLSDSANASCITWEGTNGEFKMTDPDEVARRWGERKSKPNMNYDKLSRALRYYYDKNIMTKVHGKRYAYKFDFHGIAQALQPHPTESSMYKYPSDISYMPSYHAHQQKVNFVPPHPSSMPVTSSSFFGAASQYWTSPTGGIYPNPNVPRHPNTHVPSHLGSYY
Summary of the method: (§1)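 A tag-only sample was pooled with DNA-barcoded human transcription factors that had been expressed in yeast as GST fusions and captured on glutathione beads. The pools were incubated for 30 min at room temperature with 200 nmole of a random double-stranded 16-mer DNA library in Tris/NaCl/DTT/glycerol buffer, then washed, crosslinked with 0.1% formaldehyde, proximity-ligated (BsaI/T4 ligase, 1 h, 37 °C), PCR-amplified and sequenced on an Illumina NextSeq500. Binding signal is each hexamer's read frequency for a factor divided by its frequency for the tag-only sample.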

[2] = biological target: T2, ELK1 (Homo sapiens, UniProt P19419 1-428); settings: protein: recombinant; tags: N-terminal GST; dsDNA, one strand shown
T2 sequence: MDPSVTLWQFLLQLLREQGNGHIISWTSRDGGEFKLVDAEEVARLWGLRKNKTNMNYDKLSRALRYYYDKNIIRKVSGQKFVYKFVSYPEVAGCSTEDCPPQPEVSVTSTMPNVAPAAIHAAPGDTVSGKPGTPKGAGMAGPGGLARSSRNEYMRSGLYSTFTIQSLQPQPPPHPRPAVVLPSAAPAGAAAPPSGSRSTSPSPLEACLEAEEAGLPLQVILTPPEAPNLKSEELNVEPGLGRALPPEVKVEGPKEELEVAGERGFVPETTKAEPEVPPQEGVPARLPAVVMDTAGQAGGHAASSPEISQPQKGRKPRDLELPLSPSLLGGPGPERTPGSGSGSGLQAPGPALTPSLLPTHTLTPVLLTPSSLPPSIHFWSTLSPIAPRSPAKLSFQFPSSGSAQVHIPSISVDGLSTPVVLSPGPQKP
Summary of the method: as §1

[3] = biological target: T3, GABPA (Homo sapiens, UniProt Q06546 1-454); settings: protein: recombinant; tags: N-terminal GST; dsDNA, one strand shown
T3 sequence: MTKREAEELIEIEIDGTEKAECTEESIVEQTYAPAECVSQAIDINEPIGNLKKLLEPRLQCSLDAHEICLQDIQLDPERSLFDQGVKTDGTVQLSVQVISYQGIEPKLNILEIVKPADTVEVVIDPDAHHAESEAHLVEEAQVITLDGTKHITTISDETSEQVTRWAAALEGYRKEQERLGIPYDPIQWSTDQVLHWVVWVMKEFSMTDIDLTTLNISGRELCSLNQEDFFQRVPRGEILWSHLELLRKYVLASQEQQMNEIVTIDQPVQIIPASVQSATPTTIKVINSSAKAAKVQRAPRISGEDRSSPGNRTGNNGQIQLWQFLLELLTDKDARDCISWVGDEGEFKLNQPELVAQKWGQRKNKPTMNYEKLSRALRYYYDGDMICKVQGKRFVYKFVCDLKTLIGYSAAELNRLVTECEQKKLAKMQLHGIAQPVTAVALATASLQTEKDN
Summary of the method: as §1

[4] = biological target: T4, ERG (Homo sapiens, UniProt P11308 1-479); settings: protein: recombinant; tags: N-terminal GST; dsDNA, one strand shown
T4 sequence: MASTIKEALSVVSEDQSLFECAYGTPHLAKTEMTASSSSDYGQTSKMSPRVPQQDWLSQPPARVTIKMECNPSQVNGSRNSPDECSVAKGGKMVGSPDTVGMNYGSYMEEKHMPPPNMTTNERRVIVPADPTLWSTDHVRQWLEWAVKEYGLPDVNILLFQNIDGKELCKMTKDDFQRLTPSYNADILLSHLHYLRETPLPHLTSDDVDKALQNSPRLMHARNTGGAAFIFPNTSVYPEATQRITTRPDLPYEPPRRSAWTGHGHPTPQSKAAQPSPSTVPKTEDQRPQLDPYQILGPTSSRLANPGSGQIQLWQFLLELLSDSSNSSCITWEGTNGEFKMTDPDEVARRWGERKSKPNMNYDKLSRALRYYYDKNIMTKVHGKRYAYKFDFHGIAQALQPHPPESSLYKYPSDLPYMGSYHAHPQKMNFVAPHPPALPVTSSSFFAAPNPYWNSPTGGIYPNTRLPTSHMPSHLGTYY
Summary of the method: as §1

[5] = biological target: ELF1 (Homo sapiens, UniProt P32519 1-619); settings: protein: recombinant; tags: N-terminal GST; dsDNA, one strand shown
Sequence of ELF1 (P32519 whole entry): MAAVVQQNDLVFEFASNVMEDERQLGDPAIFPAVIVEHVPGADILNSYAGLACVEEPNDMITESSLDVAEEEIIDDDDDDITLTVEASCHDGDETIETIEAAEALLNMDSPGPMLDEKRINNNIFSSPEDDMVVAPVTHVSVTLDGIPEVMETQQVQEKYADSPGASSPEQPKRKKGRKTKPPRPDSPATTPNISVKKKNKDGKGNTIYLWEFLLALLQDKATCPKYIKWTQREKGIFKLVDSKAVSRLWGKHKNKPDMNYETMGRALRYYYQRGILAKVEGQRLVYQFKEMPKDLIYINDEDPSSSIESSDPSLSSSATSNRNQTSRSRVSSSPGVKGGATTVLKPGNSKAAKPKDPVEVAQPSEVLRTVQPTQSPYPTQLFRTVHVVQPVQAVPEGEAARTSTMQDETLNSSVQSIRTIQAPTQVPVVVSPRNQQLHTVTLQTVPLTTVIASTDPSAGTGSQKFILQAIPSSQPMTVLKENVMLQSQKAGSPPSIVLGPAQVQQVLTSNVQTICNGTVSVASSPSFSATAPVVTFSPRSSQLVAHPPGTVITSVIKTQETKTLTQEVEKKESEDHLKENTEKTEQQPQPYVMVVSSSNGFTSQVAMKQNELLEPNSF
Summary of the method: as §1

[6] = biological target: T5, EHF (Homo sapiens, UniProt Q9NZC4 1-300); settings: protein: recombinant; tags: N-terminal GST; dsDNA, one strand shown
T5 sequence: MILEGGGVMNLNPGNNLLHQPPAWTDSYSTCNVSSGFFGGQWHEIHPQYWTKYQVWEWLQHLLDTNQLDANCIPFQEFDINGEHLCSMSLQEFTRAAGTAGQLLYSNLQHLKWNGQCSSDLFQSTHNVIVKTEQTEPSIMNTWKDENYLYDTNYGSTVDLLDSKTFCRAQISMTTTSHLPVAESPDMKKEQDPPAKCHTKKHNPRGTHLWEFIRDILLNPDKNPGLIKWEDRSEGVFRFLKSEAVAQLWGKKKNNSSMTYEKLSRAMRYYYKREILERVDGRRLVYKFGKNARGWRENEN
Summary of the method: as §1

[7] = biological target: SPI1 (Homo sapiens, UniProt P17947 1-270); settings: protein: recombinant; tags: N-terminal GST; dsDNA, one strand shown
Summary of the method: as §1

[8] = biological target: SPIB (Homo sapiens, UniProt Q01892 1-262); settings: protein: recombinant; tags: N-terminal GST; dsDNA, one strand shown
Sequence of SPIB (Q01892 whole entry): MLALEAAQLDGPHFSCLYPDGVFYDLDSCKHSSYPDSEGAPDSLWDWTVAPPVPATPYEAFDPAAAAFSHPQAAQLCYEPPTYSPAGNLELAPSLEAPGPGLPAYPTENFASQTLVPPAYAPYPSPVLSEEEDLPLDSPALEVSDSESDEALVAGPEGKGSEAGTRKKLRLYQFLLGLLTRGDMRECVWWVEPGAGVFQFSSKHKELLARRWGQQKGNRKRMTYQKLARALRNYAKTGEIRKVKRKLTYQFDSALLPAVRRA
Summary of the method: as §1

[9] = biological target: T6, ELK3 (Homo sapiens, UniProt P41970 1-407); settings: protein: recombinant; tags: N-terminal GST; dsDNA, one strand shown
T6 sequence: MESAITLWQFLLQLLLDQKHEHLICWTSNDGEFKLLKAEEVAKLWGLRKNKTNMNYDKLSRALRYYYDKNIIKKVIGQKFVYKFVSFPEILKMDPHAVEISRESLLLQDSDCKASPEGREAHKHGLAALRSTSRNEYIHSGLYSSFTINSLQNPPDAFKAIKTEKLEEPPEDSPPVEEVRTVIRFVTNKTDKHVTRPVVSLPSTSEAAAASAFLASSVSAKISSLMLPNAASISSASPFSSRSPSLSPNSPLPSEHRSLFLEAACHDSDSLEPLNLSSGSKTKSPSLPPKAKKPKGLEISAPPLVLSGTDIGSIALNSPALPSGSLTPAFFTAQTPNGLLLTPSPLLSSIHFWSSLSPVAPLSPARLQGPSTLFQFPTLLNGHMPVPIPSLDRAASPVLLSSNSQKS
Summary of the method: as §1

[10] = biological target: T7, FEV (Homo sapiens, UniProt Q99581 1-238); settings: protein: recombinant; tags: N-terminal GST; dsDNA, one strand shown
T7 sequence: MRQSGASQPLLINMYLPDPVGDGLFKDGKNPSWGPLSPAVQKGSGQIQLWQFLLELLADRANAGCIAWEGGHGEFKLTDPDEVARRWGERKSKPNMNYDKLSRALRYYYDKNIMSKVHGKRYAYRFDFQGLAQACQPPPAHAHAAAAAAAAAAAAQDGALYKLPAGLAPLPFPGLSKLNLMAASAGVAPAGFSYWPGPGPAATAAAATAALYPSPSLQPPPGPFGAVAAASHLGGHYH
Summary of the method: as §1

[11] = biological target: ETV5 (Homo sapiens, UniProt P41161 1-510); settings: protein: recombinant; tags: N-terminal GST; dsDNA, one strand shown
Sequence of ETV5 (P41161 whole entry): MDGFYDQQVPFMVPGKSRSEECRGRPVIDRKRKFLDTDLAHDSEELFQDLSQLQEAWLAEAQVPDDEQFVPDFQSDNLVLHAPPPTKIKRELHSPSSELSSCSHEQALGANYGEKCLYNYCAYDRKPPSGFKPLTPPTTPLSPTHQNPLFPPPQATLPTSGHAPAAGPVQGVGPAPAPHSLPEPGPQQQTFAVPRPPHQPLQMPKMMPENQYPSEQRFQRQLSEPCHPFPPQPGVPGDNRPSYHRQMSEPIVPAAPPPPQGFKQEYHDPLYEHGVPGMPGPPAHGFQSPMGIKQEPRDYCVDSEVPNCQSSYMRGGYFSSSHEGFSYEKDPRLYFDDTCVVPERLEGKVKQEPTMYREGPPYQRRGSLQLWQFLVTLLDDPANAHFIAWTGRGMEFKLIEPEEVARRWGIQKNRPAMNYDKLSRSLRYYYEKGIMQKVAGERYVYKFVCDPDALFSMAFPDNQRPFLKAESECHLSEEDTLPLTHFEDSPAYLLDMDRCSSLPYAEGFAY
Summary of the method: as §1

[12] = biological target: HSF1 (Homo sapiens, UniProt Q00613 1-529); settings: protein: recombinant; tags: N-terminal GST; chain copies: 3; dsDNA, one strand shown
Sequence of HSF1 (Q00613 whole entry): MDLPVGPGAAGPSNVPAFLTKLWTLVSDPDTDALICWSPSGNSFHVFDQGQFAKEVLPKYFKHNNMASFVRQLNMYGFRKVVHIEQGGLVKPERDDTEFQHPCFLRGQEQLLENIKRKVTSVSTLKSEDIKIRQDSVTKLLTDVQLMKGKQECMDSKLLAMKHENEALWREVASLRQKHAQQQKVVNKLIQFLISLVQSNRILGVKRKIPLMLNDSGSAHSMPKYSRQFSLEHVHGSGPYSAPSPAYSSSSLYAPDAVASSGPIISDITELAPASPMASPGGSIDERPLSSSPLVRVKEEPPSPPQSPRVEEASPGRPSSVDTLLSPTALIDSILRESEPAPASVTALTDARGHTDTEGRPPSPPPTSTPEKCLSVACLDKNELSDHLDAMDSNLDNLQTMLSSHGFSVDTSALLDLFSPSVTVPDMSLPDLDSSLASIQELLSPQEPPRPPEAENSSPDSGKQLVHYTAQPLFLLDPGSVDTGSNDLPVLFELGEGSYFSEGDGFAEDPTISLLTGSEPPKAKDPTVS
Summary of the method: as §1

[13] = biological target: T8, SPIC (Homo sapiens, UniProt Q8N5J4 1-248); settings: protein: recombinant; tags: N-terminal GST; dsDNA, one strand shown
T8 sequence: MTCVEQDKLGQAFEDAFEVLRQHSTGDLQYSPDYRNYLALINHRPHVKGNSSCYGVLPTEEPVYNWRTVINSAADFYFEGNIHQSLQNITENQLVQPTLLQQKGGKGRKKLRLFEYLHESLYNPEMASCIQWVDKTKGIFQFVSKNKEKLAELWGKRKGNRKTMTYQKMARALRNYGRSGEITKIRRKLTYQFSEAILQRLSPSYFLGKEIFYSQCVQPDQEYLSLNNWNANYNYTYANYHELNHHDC
Summary of the method: as §1

[14] = biological target: ELF4 (Homo sapiens, UniProt Q99607 1-663); settings: protein: recombinant; tags: N-terminal GST; dsDNA, one strand shown
Sequence of ELF4 (Q99607 whole entry): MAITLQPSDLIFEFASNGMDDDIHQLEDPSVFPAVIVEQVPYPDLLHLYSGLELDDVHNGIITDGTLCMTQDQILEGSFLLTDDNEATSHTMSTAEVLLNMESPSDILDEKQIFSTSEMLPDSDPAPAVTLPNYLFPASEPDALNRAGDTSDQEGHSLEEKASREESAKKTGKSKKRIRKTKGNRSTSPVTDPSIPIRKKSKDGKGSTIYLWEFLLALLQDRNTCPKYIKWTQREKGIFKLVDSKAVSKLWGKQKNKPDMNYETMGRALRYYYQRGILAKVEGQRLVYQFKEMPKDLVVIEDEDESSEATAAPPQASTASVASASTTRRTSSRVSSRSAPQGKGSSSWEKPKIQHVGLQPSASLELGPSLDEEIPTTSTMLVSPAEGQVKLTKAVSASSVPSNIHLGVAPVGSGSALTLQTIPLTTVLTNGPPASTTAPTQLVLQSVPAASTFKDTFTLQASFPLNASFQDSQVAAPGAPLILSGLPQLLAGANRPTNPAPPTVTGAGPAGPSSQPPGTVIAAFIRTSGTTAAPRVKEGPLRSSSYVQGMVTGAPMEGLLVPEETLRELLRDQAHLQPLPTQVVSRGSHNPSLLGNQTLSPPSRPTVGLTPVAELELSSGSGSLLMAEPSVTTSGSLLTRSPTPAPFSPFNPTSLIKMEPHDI
Summary of the method: as §1

[15] = biological target: T9, ELK4 (Homo sapiens, UniProt P28324-2 1-405); settings: protein: recombinant; tags: N-terminal GST; dsDNA, one strand shown
T9 sequence: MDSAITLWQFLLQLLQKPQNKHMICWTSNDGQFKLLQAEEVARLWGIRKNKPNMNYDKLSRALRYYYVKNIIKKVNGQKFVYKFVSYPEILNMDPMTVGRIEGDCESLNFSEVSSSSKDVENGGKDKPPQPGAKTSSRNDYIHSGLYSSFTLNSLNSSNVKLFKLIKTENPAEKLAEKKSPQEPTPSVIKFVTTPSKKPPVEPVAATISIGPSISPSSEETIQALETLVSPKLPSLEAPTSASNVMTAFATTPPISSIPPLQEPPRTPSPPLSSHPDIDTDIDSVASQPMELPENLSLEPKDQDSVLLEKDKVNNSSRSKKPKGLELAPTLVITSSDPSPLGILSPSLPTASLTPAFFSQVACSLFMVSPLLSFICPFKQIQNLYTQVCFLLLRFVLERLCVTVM
Summary of the method: as §1

[16] = biological target: T10, ETV2 (Homo sapiens, UniProt O00321 1-342); settings: protein: recombinant; tags: N-terminal GST; dsDNA, one strand shown
T10 sequence: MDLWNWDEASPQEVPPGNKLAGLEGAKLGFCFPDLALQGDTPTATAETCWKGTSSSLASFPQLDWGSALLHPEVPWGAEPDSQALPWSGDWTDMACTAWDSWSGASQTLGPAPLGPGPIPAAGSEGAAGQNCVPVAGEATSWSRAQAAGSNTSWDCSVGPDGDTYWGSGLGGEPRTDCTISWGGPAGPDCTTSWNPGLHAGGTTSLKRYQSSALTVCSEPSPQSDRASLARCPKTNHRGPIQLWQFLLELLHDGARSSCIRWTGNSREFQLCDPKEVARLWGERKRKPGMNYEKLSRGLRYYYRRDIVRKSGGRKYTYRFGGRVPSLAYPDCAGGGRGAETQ
Summary of the method: as §1

[17] = biological target: T11, ELF3 (Homo sapiens, UniProt P78545 1-371); settings: protein: recombinant; tags: N-terminal GST; dsDNA, one strand shown
T11 sequence: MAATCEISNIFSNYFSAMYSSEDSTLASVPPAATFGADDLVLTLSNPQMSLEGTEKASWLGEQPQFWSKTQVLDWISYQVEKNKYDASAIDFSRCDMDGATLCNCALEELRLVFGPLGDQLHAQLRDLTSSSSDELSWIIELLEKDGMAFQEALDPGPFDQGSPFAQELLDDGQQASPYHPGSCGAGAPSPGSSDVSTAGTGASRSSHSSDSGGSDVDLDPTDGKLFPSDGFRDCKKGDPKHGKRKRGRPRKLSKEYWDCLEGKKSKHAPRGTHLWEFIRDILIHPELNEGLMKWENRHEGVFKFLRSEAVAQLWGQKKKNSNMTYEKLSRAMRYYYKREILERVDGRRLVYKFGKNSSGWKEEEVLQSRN
Summary of the method: as §1

[18] = biological target: CRX (Homo sapiens, UniProt O43186 1-299); settings: protein: recombinant; tags: N-terminal GST; dsDNA, one strand shown
Sequence of CRX (O43186 whole entry): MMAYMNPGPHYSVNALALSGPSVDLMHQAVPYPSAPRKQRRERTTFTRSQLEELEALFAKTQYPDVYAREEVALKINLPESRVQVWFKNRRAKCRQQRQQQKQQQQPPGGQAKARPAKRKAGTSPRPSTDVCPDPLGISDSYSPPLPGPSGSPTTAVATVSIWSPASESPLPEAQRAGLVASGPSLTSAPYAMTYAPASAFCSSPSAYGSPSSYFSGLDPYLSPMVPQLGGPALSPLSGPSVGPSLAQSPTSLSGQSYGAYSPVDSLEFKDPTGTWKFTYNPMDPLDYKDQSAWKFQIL
Summary of the method: as §1

[19] = biological target: ETV1 (Homo sapiens, UniProt P50549 1-477); settings: protein: recombinant; tags: N-terminal GST; dsDNA, one strand shown
Sequence of ETV1 (P50549 whole entry): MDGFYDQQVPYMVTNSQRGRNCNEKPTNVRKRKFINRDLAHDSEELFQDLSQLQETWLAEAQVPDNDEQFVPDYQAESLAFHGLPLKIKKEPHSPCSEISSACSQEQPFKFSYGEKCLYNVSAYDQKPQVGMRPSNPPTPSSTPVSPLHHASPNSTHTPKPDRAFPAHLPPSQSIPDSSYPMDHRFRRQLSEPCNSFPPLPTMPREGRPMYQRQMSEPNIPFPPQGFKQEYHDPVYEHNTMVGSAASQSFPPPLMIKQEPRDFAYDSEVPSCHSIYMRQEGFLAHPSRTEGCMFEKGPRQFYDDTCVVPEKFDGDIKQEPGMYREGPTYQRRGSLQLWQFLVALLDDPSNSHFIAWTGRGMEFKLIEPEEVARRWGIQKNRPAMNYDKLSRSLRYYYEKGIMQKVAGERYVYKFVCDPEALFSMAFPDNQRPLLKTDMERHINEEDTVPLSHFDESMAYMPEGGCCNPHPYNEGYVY
Summary of the method: as §1

Sequence: TCTCGT
- binding signal [1]: 1.34 fold enrichment (6-mer frequency, TF over GST control)
- binding signal [2]: 1.11 fold enrichment (6-mer frequency, TF over GST control)
- binding signal [3]: 1.15 fold enrichment (6-mer frequency, TF over GST control)
- binding signal [4]: 1.11 fold enrichment (6-mer frequency, TF over GST control)
- binding signal [5]: 1.24 fold enrichment (6-mer frequency, TF over GST control)
- binding signal [6]: 1.22 fold enrichment (6-mer frequency, TF over GST control)
- binding signal [7]: 1.24 fold enrichment (6-mer frequency, TF over GST control)
- binding signal [8]: 1.3 fold enrichment (6-mer frequency, TF over GST control)
- binding signal [9]: 1.19 fold enrichment (6-mer frequency, TF over GST control)
- binding signal [10]: 1.21 fold enrichment (6-mer frequency, TF over GST control)
- binding signal [11]: 1.1 fold enrichment (6-mer frequency, TF over GST control)
- binding signal [12]: 2.01 fold enrichment (6-mer frequency, TF over GST control)
- binding signal [13]: 1.31 fold enrichment (6-mer frequency, TF over GST control)
- binding signal [14]: 1.24 fold enrichment (6-mer frequency, TF over GST control)
- binding signal [15]: 1.3 fold enrichment (6-mer frequency, TF over GST control)
- binding signal [16]: 1.27 fold enrichment (6-mer frequency, TF over GST control)
- binding signal [17]: 1.65 fold enrichment (6-mer frequency, TF over GST control)
- binding signal [18]: 1.35 fold enrichment (6-mer frequency, TF over GST control)
- binding signal [19]: 1.27 fold enrichment (6-mer frequency, TF over GST control)
